Sampled rows, rich in hits. Any-hit rate of the full collection: about 3%.
HTR1E agonist: agonists of human 5-HT1E serotonin receptor. P28566. CHO 5-HT1E Ga15 NFAT-bla reporter, FRET; 0% DMSO wells, 100% control agonist wells. activation, % at 6 µM. 0.69% of 65,000 active;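 active = activation above a set limit, the screen-wide mean activation plus 3 SD, cut at about 8.5% in these data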;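 note: 100% = positive control agonist at 1 µM giving full maximal response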
5HT1a ag: activates the human 5-HT1a serotonin receptor. activation, % at 10 µM. AID 567. CHO 5-HT1a Ga15 NFAT-bla reporter, FRET ratio; 0% basal, 100% maximal reference agonist. 0.56% of 65,000 active. P08908;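 active = activation above the screen-wide mean activation plus 3 SD, cut at about 19% in these data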;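 note: 0% = DMSO wells and 100% = 5-CT at EC100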
HER2 expr 66K: inhibitors of human Her2 kinase expression; P04626; SKBR-3 HER2 protein level, AlphaScreen, 18-24 h; stronger effect = lower value; HER2 level % of control, % at 10 µM; 0.69% of 65,000 active; AID 645;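 active = HER2 level under 5% of the carrier-only control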;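 note: 100% = DMSO carrier and 0% = 500 nM PU-H71 HSP90 inhibitor; lower value means stronger loss of Her2 protein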
HTR1E antagonist: antagonists of human 5-HT1E serotonin receptor | 0.99% of 65,000 active | CHO 5-HT1E Ga15 NFAT-bla reporter, FRET, antagonist | inhibition, % at 6 µM | P28566 | AID 571;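 active = inhibition above a set limit, the mean inhibition across every tested compound plus 3 SD, cut at about 29% in these data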;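 note: signal is the 460 over 535 nm emission ratio of beta-lactamase substrate; 0% = agonist plus DMSO wells and 100% = wells without agonist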
5-HT1A blocker: blocks the human serotonin 5-HT1a receptor; 0.68% of 62,000 active; inhibition, % at 10 µM; AID 612; P08908; CHO 5-HT1a Ga15 NFAT-bla reporter, antagonist mode;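 active = inhibition above the mean of all tested compounds plus 3 SD, cut at about 43% in these data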;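 note: receptor stimulated by 5-CT agonist at 100 nM near EC80; beta-lactamase reporter measured by ratiometric fluorescence of a cleavable substrate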
Active calls of the source: *.

c1ccc(-c2oc3ncnc(NCCCn4ccnc4)c3c2-c2ccccc2)cc1 was read as HTR1E agonist -1, 5HT1a ag 3, HER2 expr 66K 57, HTR1E antagonist 29* and 5-HT1A blocker 63*.
For Cc1ccc(NS(=O)(=O)c2cccc(C(=O)Nc3cc(C)on3)c2)cc1 the results were HTR1E agonist 0, 5HT1a ag -1, HER2 expr 66K 101, HTR1E antagonist -1 and 5-HT1A blocker -17.
CCc1c(C(=O)Nc2ccncc2)csc1C was read as HTR1E agonist 0, 5HT1a ag -1, HER2 expr 66K 118, HTR1E antagonist -4 and 5-HT1A blocker -3.
Cc1ccc(NCc2nnc(SCC(N)=O)n2CCc2ccccc2)cc1 was read as HTR1E agonist 0, 5HT1a ag -2, HER2 expr 66K 90, HTR1E antagonist -2 and 5-HT1A blocker -8.
Fc1cccc(-c2cc3nc4c(c(N5CCC6(CC5)OCCO6)n3n2)CCCC4)c1 was read as HTR1E agonist -1, 5HT1a ag -1, HTR1E antagonist 17 and 5-HT1A blocker -3.
Screening COc1ccc(OC)c(NC(=O)CSc2nnnn2-c2ccc3c(c2)OCO3)c1 returned HTR1E agonist 0, 5HT1a ag 0, HER2 expr 66K 80, HTR1E antagonist -6 and 5-HT1A blocker 44*.
CN(C)S(=O)(=O)N1CCC(c2ccc(F)cc2)C(COc2ccc3c(c2)OCO3)C1 (configuration not stated) was read as HTR1E agonist -1, 5HT1a ag -1, HER2 expr 66K 70, HTR1E antagonist 9 and 5-HT1A blocker 47*.
O=C(Cc1cccs1)NCc1ccco1 was read as HTR1E agonist 0, 5HT1a ag -3, HER2 expr 66K 91, HTR1E antagonist 2 and 5-HT1A blocker 3.
`Fc1ccccc1Cn1nnc2c(-n3ccnc3)ncnc21` gave HTR1E agonist 0, 5HT1a ag -1, HER2 expr 66K 101, HTR1E antagonist 4 and 5-HT1A blocker 2.
For COc1ccc(Cl)cc1N1CCN(CCNC(=O)Nc2ccccc2C)CC1 the results were HTR1E agonist 1, 5HT1a ag -3, HER2 expr 66K 47, HTR1E antagonist -8 and 5-HT1A blocker 21.
O=C(c1ccccc1NS(=O)(=O)c1ccc(Br)s1)N1CCOCC1 was read as HTR1E agonist 1, 5HT1a ag 2, HER2 expr 66K 106, HTR1E antagonist -1 and 5-HT1A blocker -4.
CCCn1c(NC(=O)c2cccc(S(=O)(=O)N3CCCC3)c2)nc2ccccc21 was read as HTR1E agonist 1, 5HT1a ag -2, HER2 expr 66K -3.3*, HTR1E antagonist 20 and 5-HT1A blocker 50*.
`O=c1nc(-c2ccccc2)c2cc(Cl)ccc2[nH]1` gave HTR1E agonist 0, 5HT1a ag -1, HER2 expr 66K 95, HTR1E antagonist 1 and 5-HT1A blocker -6.
CCCCNc1cc(C(=O)O)cc(S(N)(=O)=O)c1Oc1ccccc1 was read as HTR1E agonist 0, 5HT1a ag 0, HER2 expr 66K 91 and HTR1E antagonist -2.
COc1cc(C(=O)Nc2ccc(OCC(=O)O)cc2)cc(OC)c1OC was read as HTR1E agonist -1, 5HT1a ag 1, HER2 expr 66K 98, HTR1E antagonist -15 and 5-HT1A blocker -6.
Screening CC(C)NC(=O)c1ccccc1NC(=O)CN(c1ccc2c(c1)OCO2)S(C)(=O)=O returned HTR1E agonist 0, 5HT1a ag -1, HER2 expr 66K 175, HTR1E antagonist -2 and 5-HT1A blocker -4.
For Cc1ccc(NC(=O)Cn2cccc2)cc1Cl the results were HTR1E agonist -1, 5HT1a ag -2, HER2 expr 66K 89, HTR1E antagonist -10 and 5-HT1A blocker 0.
CCOC(=O)CSC1=C(C#N)C(=O)NC2(CCCCC2)S1 was read as HTR1E agonist 0, 5HT1a ag -2, HER2 expr 66K 98 and HTR1E antagonist -3.
Cc1nnc(SCC(=O)N2CCN(S(=O)(=O)c3ccc(Cl)cc3)CC2)n(N)c1=O was read as HTR1E agonist 24*, 5HT1a ag -1, HER2 expr 66K 103, HTR1E antagonist 2 and 5-HT1A blocker -9.
`C=CCc1cccc2cc(C(=O)N(C)C)c(=O)oc12` gave HTR1E agonist 0, 5HT1a ag -2, HER2 expr 66K 112, HTR1E antagonist -2 and 5-HT1A blocker -7.
Screening Cn1nnnc1SCC(=O)Nc1c(Cl)cccc1Cl returned HTR1E agonist 0, 5HT1a ag -1, HER2 expr 66K -20*, HTR1E antagonist 0 and 5-HT1A blocker 1.
Screening O=S1(=O)C=C(Sc2nc3cc(Cl)ccc3o2)c2ccccc21 returned HTR1E agonist -1, 5HT1a ag -4, HER2 expr 66K -18*, HTR1E antagonist 80* and 5-HT1A blocker 94*.
`O=C1CSC(c2ccccc2F)N1CCN1CCCCC1` (configuration not stated) gave HTR1E agonist 1, 5HT1a ag -1, HER2 expr 66K 99, HTR1E antagonist 3 and 5-HT1A blocker 8.
`Cc1cccc(N(CC(=O)NCc2ccc3c(c2)OCO3)C(=O)CCC(=O)Nc2ccccn2)c1` gave HTR1E agonist 0, 5HT1a ag -1, HER2 expr 66K -30*, HTR1E antagonist 6 and 5-HT1A blocker -2.
Screening COc1ccccc1NC(=O)NCCCN1CCN(c2cccc(Cl)c2)CC1 returned HTR1E agonist 3, 5HT1a ag 2, HER2 expr 66K 55, HTR1E antagonist -22 and 5-HT1A blocker 38.
Screening CC(C)NCC(O)Cn1c2c(c3ccccc31)CCc1c-2cnn1-c1ccccc1 (configuration not stated) returned HTR1E agonist 0, 5HT1a ag 0, HER2 expr 66K -16*, HTR1E antagonist -11 and 5-HT1A blocker 13.
COc1cccc(CNCc2ccccn2)c1OC was read as HTR1E agonist 11*, 5HT1a ag -1, HER2 expr 66K 90, HTR1E antagonist 2 and 5-HT1A blocker -10.
Screening CSc1nc2ccc(Nc3nc(N4CCOCC4)nc(N4CCOCC4)n3)cc2s1 returned HTR1E agonist -1, 5HT1a ag 0, HER2 expr 66K 100, HTR1E antagonist 33* and 5-HT1A blocker 12.
N=c1c(S(=O)(=O)c2ccc(Cl)cc2)cc2c(=O)n3ccccc3nc2n1CCN1CCOCC1 was read as HTR1E agonist 8, 5HT1a ag 24*, HER2 expr 66K 95, HTR1E antagonist 0 and 5-HT1A blocker -51.
Brc1ccc(CSc2nnc(-c3ccccn3)n2Cc2ccco2)cc1 was read as HTR1E agonist -1, 5HT1a ag -1, HER2 expr 66K 84, HTR1E antagonist 27 and 5-HT1A blocker 65*.
`Nc1ccc(SC(F)(F)F)cc1C(=O)c1ccccc1` gave HTR1E agonist 0, 5HT1a ag 2, HER2 expr 66K 97, HTR1E antagonist 2 and 5-HT1A blocker 26.

High-throughput results as filed in PubChem.
